Results on 26 compounds are retold here after PubChem BioAssay AID2685 (National Center for Advancing Translational Sciences (NCATS), 2010).

Among all 320,000 compounds or so, about 2,100 (0.66%) were called active. Inconclusive results (about 53%) are left out. The call rests on the fitted dose curve; in most records, active means well fitted inhibition curve with a large enough effect in the signal ratio, with a control signal flat (not every such curve was filed as active); inconclusive means small, poorly fitted or top-dose-only effect, or effect the other way, or a change in a side signal; inactive means flat fitted curve, though single readings scatter; the % refers to the signal ratio. The sample as a whole holds a higher share of actives than the screen did.
Potency means the concentration at half of the fitted maximal effect.

A short description of the experiment: qHTS Assay for Lipid Storage Modulators in Drosophila S3 Cells.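 On cell number change: cells counted by Cell Tracker Red CMTPX staining in the red channel.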 The settings on record: BODIPY lipid droplet fluorescence, 18-24 h, cells fed with added oleic acid; cell number change: measured here: cell count max response; series mostly up to 46.1 µM. The method, boiled down: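 Laser-scanning cytometry quantifies lipid droplet accumulation (500–530 nm total intensity; droplet/cell object ratio) in oleic acid-fed (400 uM added) Drosophila S3 cells treated with a concentration series. 20 uM Triacsin C defined 100% inhibition.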
For `Cc1cc(C(=O)Nc2ccccc2C(=O)O)ccc1NC(=O)COc1cccc([N+](=O)[O-])c1`, the Potency result was “inactive” and the cell number change was 6.05%.

For the compound `CNC(=O)c1ccccc1S(=O)(=O)c1ccccc1C#N`, the Potency result was “inactive” and the cell number change was -5.1%.

In the case of `COCCCn1c(-c2ccc(OC)cc2)nc2nc3ccccc3nc21`, the Potency entry is “inactive” and the cell number change is 5.75%.

As to `O=C1Nc2c(c(=O)[nH]c(=O)n2-c2ccccc2)C(C(F)(F)F)(C(F)(F)F)N1`, the Potency was 25.9 µM (active) and the cell number change is -18.7%.

On to `CCOc1ccccc1N1C(=O)c2ccc(C(=O)O)cc2C1=O`, for which the Potency is 4.61 µM (active) and the cell number change turned out to be -1.3%.

For the compound `COc1ccc(CNC(=O)CN2C(=O)NC(C)(c3cccc(Br)c3)C2=O)cc1` (stereo not given), the Potency entry was “inactive” and the cell number change came to 15.2%.

`CSc1nnc(-c2ccccc2)c(-c2ccccc2)n1`: the Potency result is “inactive” and the cell number change is -3.83%.

Turning to `CC(C)OCCCNC(=O)CCC(=O)NNc1nc2ccccc2c2nc(-c3ccccc3)nn12`, the Potency was 11.6 µM (active) and the cell number change is -5.84%.

As to `Cc1ccc(OCC(=O)N2CCCC(CO)(CCOc3ccccc3)C2)cc1` (stereo not given), the Potency was 14.6 µM (active) and the cell number change is 13.9%.

For the compound `O=C1Cc2ccccc2C(=O)N1c1cccc(Cl)c1`, the Potency entry was “inactive” and the cell number change is 10.3%.

Consider `CCOc1ccc(N(CC(=O)Nc2ccc(C)cc2)S(=O)(=O)c2c(C)[nH]c(=O)[nH]c2=O)cc1`, for which the Potency result is “inactive” and the cell number change is -18.6%.

On to `Cn1nnnc1SCC(=O)Nc1ccccc1Br`, for which the Potency entry is “inactive” and the cell number change amounted to -3.35%.

Consider `COc1ccccc1CNC(=O)c1sccc1-c1ccccc1`, for which the Potency result is “inactive” and the cell number change amounted to 7.94%.

As for `COc1cc(C(=O)N(Cc2ccc(C)o2)C2CCS(=O)(=O)C2)cc(OC)c1OC` (stereo not given), the Potency entry was “inactive” and the cell number change came to -6.11%.

For the compound `O=C(NNS(=O)(=O)c1ccccc1)c1cnn(-c2ccccc2)c1-n1cccc1`, the Potency entry was “inactive” and the cell number change was 9.3%.

Consider `Cc1ccc2c(COC(=O)c3ccccc3OC(F)F)cc(=O)oc2c1`, for which the Potency entry was “inactive” and the cell number change was 26.6%.

As to `Clc1ccc2c(N/N=C/c3cccnc3)ccnc2c1`, the Potency result is “inactive”.

Take `O=C(CCCOc1ccc(Cl)cc1Cl)NCCc1nnc2ccccn12`: the Potency entry is “inactive” and the cell number change is 33.2%.

On to `COCCNCc1ccccc1`, for which the Potency is 18.4 µM (active) and the cell number change was -17.8%.

As to `COc1ccc(-c2nc(CN3CCC(C(=O)NCC4CCCO4)CC3)c(C)o2)cc1OC` (stereo not given), the Potency result is “inactive”.

For the compound `Cc1ccc(C(=O)Nc2cc3c(cc2N2CCCCC2)n(C)c(=O)n3C)cc1`, the Potency result is “inactive” and the cell number change was -8.73%.

As to `CCOC(=O)c1ccc(N2C(=O)c3n[nH]c(C)c3C2c2ccc(OC)cc2)cc1` (stereo not given), the Potency entry was “inactive” and the cell number change was -20.7%.

As for `CN(C)S(=O)(=O)c1cccc(NC(=O)COC(=O)CCc2nc3ccccc3s2)c1`, the Potency result is “inactive” and the cell number change stood at 27.2%.

For `COc1ccccc1COC(=O)c1ccc(S(=O)(=O)N2CCOCC2)cc1`, the Potency entry was “inactive” and the cell number change was -3.67%.

For `CC(=O)N1CC(C)Sc2ccc(S(=O)(=O)NCCc3ccc(C)cc3)cc21` (stereo not given), the Potency is 6.51 µM (active) and the cell number change was -15.2%.

For the compound `COc1cccc(C2=NOC(C(=O)Nc3cccnc3Cl)C2)c1` (stereo not given), the Potency result is “inactive” and the cell number change stood at 3.11%.
